Inconclusive results are not listed. The source made the active and inactive calls. Unless noted, calls come from the whole dose curve; as a rule, active = well fitted curve in the direction sought with a large enough effect; inconclusive = small, poorly fitted or top-dose-only effect, or another doubt; inactive = no such curve, though single readings can be large; an effect the other way counts as inactive or inconclusive.
Tested on: not listed separately
Assay: P-glycoprotein substrates identified in KB-8-5-11 adenocarcinoma cell line, qHTS therapeutic library screen (AID 1346987); note: nearly all actives have a fitted effect of over 65% in size; note: potency is the fitted concentration of half-maximal effect; for activity change, negative = cytotoxicity: % is set by controls: 0 for no effect and ±100 for the full control effect
Conditions: KB-8-5-11 (P-gp overexpressing) viability, CellTiter-Glo, 72 h; series mostly up to 44.5 µM; activity change, negative = cytotoxicity: at the top concentration
How it was run: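 KB-8-5-11: colchicine-selected sub-line of KB-3-1 over-expressing P-gp; assay medium lacked colchicine. 72 h drug exposure at 37 degree C, CellTiter-Glo.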

Row | SMILES | Potency | activity change, negative = cytotoxicity
1 | CC(=O)[O][Hg][c]1ccccc1 | 259 nM (active) | –
2 | S=C(SSC(=S)N1CCCCC1)N1CCCCC1 | – | -2.48% (inactive)
3 | Nc1ccc(N=Nc2ccccc2)cc1 | – | 13.2% [at 93.4 µM] (inactive)
4 | CC(C)[C@]12O[C@H]1[C@@H]1O[C@]13[C@]1(O[C@H]1C[C@H]1C4=C(CC[C@@]13C)C(=O)OC4)[C@@H]2O | 20.6 nM (active) | –
5 | CCCCC(CC)COC(=O)c1ccccc1C(=O)OCC(CC)CCCC (stereo not given) | – | -15.9% [at 93.4 µM] (inactive)
6 | COc1nn(CSP(=S)(OC)OC)c(=O)s1 | – | 7.14% [at 93.4 µM] (inactive)
7 | O=S(=O)(CC1CS1)c1ccc(Oc2ccccc2)cc1 (stereo not given) | – | 5.2% (inactive)
8 | O=C1CCC[C@@H]2[C@H]3CCCN4CCC[C@@H](CN12)[C@@H]34 | – | -9% (inactive)
9 | CCCCCCCCCC(CC)c1ccc(S(=O)(=O)O)cc1 (stereo not given) | inactive | –
10 | CC(O)CN1CCN(CC(=O)[O-])CCN(CC(=O)[O-])CCN(CC(=O)[O-])CC1.[Gd+3] (stereo not given) | inactive | –
11 | O=C(O)CCCOc1ccc(Cl)cc1Cl | – | 10.1% [at 93.4 µM] (inactive)
12 | C[N+](C)(C)CC(=O)O | inactive | –

Tested on: not listed separately
Assay: Natriuretic polypeptide receptor (hNpr1) antagonism - Pilot counterscreen GloSensor control cell line (AID 1347045; calls by dose curve; note: % is set by controls: 0 for no effect and ±100 for the full control effect)
Conditions: HEK293 cGMP GloSensor cells, SNP-stimulated luminescence, 20 min; series mostly up to 38.3 µM; activity change, negative = inhibition: at the top concentration
How it was run: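 HEK293 cells carrying the GloSensor cGMP sensor (GIP/pGS-40F) were loaded with 2% GloSensor reagent for 2 h, exposed to compounds for 30 min, and then stimulated with 50 uM sodium nitroprusside for 20 min at room temperature.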

Row | SMILES | activity change, negative = inhibition
13 | Cn1cnc(CCN)c1 | -1.54% (inactive)
14 | C[C@@H](N)Cc1cnc[nH]1 | 7.89% (inactive)
15 | C[N+]1(C)C2CCC1CC(OC(=O)C(CO)c1ccccc1)C2 (stereo not given) | -4.05% (inactive)
16 | NC(CP(=O)(O)O)C(=O)O (stereo not given) | 1.27% (inactive)
17 | C#CCOC(=O)C1=CCCN(C)C1 | 5.38% (inactive)
18 | CS(=N)(=O)CC[C@H](N)C(=O)O (stereo not given in full) | 4.24% (inactive)
19 | Cc1nccc2c1[nH]c1ccccc12 | 4.77% (inactive)
20 | CCCN(CCC)C1CCc2ccc(O)cc2C1 (stereo not given) | 5.81% (inactive)
21 | Clc1cnc(Oc2ccc(Oc3ncc(Cl)cc3Cl)cc2)c(Cl)c1 | -6.21% (inactive)
22 | C=CCN1CC[C@]23CCCCC2[C@H]1Cc1ccc(O)cc13 (stereo not given in full) | 2.08% (inactive)

Molecular target: Atrial natriuretic peptide receptor 2 (Homo sapiens) (UniProt P20594)
Sequence (P20594 whole entry, looked up): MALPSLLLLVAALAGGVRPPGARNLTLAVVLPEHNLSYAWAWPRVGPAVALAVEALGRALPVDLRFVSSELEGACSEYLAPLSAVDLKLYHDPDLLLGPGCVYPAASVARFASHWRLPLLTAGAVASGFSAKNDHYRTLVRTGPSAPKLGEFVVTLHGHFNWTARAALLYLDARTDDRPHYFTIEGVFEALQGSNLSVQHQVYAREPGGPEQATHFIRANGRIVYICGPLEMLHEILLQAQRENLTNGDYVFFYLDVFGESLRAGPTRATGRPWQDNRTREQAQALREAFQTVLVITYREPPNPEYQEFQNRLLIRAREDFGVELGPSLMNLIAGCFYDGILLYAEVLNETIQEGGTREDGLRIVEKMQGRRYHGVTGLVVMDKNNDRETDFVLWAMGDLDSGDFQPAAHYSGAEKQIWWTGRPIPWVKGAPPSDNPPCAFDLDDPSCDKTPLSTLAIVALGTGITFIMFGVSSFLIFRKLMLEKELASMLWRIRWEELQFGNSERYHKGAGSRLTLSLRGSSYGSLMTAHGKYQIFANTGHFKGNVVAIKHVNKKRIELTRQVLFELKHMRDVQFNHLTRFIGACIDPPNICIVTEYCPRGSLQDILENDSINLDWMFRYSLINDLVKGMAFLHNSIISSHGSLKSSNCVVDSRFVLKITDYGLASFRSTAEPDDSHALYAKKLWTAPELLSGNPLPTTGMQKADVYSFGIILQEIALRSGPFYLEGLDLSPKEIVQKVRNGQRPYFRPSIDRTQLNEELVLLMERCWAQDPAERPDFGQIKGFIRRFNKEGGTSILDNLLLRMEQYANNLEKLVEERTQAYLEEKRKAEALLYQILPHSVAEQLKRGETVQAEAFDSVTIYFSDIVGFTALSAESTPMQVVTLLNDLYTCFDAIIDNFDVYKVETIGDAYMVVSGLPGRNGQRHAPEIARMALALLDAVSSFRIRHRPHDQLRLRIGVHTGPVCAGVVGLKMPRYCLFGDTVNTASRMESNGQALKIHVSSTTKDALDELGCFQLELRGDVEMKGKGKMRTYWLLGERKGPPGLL
Assay: Natriuretic polypeptide receptor (hNpr2) antagonism - Pilot subtype selectivity assay (AID 1347050; calls by dose curve; note: % is set by controls: 0 for no effect and ±100 for the full control effect)
Conditions: NPR2-expressing cells, cGMP antagonist-mode read-out; series mostly up to 38.3 µM; activity change, negative = inhibition: at the top concentration
How it was run: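 Pilot selectivity screen against hNpr2: HEK293 cGMP-sensor cells are treated with LOPAC1280 compounds, then with hNppC peptide at 1 nM final. The cGMP-driven luminescence change over 20 min at room temperature is the read-out.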

Row | SMILES | activity change, negative = inhibition | Potency
23 | Cn1cnc(CCN)c1 | 10.9% (inactive) | –
24 | C[C@@H](N)Cc1cnc[nH]1 | 25.6% (inactive) | –
25 | C[N+]1(C)C2CCC1CC(OC(=O)C(CO)c1ccccc1)C2 (stereo not given) | – | inactive
26 | NC(CP(=O)(O)O)C(=O)O (stereo not given) | 2.06% (inactive) | –
27 | C#CCOC(=O)C1=CCCN(C)C1 | 8.86% (inactive) | –
28 | CS(=N)(=O)CC[C@H](N)C(=O)O (stereo not given in full) | 0.148% (inactive) | –
29 | Cc1nccc2c1[nH]c1ccccc12 | 7.64% (inactive) | –
30 | CCCN(CCC)C1CCc2ccc(O)cc2C1 (stereo not given) | -0.614% (inactive) | –
31 | Clc1cnc(Oc2ccc(Oc3ncc(Cl)cc3Cl)cc2)c(Cl)c1 | -0.185% (inactive) | –
32 | C=CCN1CC[C@]23CCCCC2[C@H]1Cc1ccc(O)cc13 (stereo not given in full) | -2.27% (inactive) | –

Tested on: not listed separately
Assay: NS1 protein of Zika virus - qHTS assay to identify small molecule inhibitors in human HEK 293 cells (AID 1347053);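 note: plate controls were infected untreated cells for no effect and uninfected cells for full effect; nearly all actives have a fitted effect of over 55% in size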
Conditions: HEK293 ZIKV MR766 infection, NS1 TR-FRET, 24 h; series mostly up to 46.1 µM; activity change, negative = inhibition: at the top concentration
How it was run: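 Inhibition of NS1 expression was scored in HEK 293 cells given compound 1 h ahead of MR766 virus (MOI = 0.5). Following 24 h at 37 C, two anti-NS1 antibodies generated a TR-FRET signal, scaled between uninfected and infected controls.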

Row | SMILES | activity change, negative = inhibition | Potency
33 | Cn1cnc(CCN)c1 | -1.73% (inactive) | –
34 | CC1(C)CC/C(=C/c2ccc(Cl)cc2)C1(O)Cn1cncn1 (stereo not given) | -16.3% [at 92.8 µM] (inactive) | –
35 | C[C@@H](N)Cc1cnc[nH]1 | 3.48% (inactive) | –
36 | CC(C)Oc1cccc(NC(=O)c2ccccc2C(F)(F)F)c1 | 9.47% [at 92.8 µM] (inactive) | –
37 | COc1ccc(C(=O)c2c(C)n(CCN3CCOCC3)c3cc(I)ccc23)cc1 | -10.7% (inactive) | –
38 | O=S(=O)(c1ccc(Cl)cc1)c1ccc(Cl)cc1 | -7.32% [at 92.8 µM] (inactive) | –
39 | Fc1cc(Br)ccc1CBr | 0.737% (inactive) | –
40 | C[N+]1(C)C2CCC1CC(OC(=O)C(CO)c1ccccc1)C2 (stereo not given) | – | inactive
41 | CCC(=O)O[C@@H]1C=C2CCC3C(CCC4(C)C3CC[C@@H]4OC(=O)CC)C2CC1 (stereo not given in full) | 12.2% (inactive) | –
42 | Nc1ccc([N+](=O)[O-])cc1 | -0.439% [at 92.8 µM] (inactive) | –
43 | NC(CP(=O)(O)O)C(=O)O (stereo not given) | 6.04% (inactive) | –
44 | C#CCOC(=O)C1=CCCN(C)C1 | 14.6% (inactive) | –
45 | Nc1ccc(N=Nc2ccccc2)cc1 | 13.9% [at 92.8 µM] (inactive) | –
46 | CS(=N)(=O)CC[C@H](N)C(=O)O (stereo not given in full) | -4.44% (inactive) | –
47 | C=CCC1=C(C)C(OC(=O)C2C(C=C(C)C)C2(C)C)CC1=O (stereo not given) | 6.65% [at 92.8 µM] (inactive) | –
48 | CCCCC(CC)COC(=O)c1ccccc1C(=O)OCC(CC)CCCC (stereo not given) | -3.31% [at 92.8 µM] (inactive) | –
49 | Nc1ccc(Cl)cc1N | 0.578% [at 92.8 µM] (inactive) | –

Row | SMILES | activity change, negative = inhibition | Potency
50 | CCOP(=O)(NC(C)C)Oc1ccc(SC)c(C)c1 (stereo not given) | 100% [at 92.8 µM] (inactive) | –
51 | COc1nn(CSP(=S)(OC)OC)c(=O)s1 | 6.51% [at 92.8 µM] (inactive) | –
52 | O=[N+]([O-])c1c2ccccc2cc2ccccc12 | -0.943% [at 92.8 µM] (inactive) | –
53 | O=S(=O)(CC1CS1)c1ccc(Oc2ccccc2)cc1 (stereo not given) | 6.95% (inactive) | –
54 | Cc1nccc2c1[nH]c1ccccc12 | -13.8% (inactive) | –
55 | COc1ccc(C(c2ccc(OC)cc2)C(Cl)(Cl)Cl)cc1 | 15.2% [at 92.8 µM] (inactive) | –
56 | O=C1CCC[C@@H]2[C@H]3CCCN4CCC[C@@H](CN12)[C@@H]34 | -6.81% (inactive) | –
57 | CCCN(CCC)C1CCc2ccc(O)cc2C1 (stereo not given) | -10.3% (inactive) | –
58 | Clc1cnc(Oc2ccc(Oc3ncc(Cl)cc3Cl)cc2)c(Cl)c1 | -0.377% (inactive) | –
59 | CCCCCCCCCC(CC)c1ccc(S(=O)(=O)O)cc1 (stereo not given) | 20.4% [at 92.8 µM] (inactive) | –
60 | CC1=C(C(=O)O)N2C(=O)[C@@H](N)[C@H]2SC1 | -12.3% [at 20.1 µM] (inactive) | –
61 | C=CCN1CC[C@]23CCCCC2[C@H]1Cc1ccc(O)cc13 (stereo not given in full) | 6.53% (inactive) | –
62 | CC(O)CN1CCN(CC(=O)[O-])CCN(CC(=O)[O-])CCN(CC(=O)[O-])CC1.[Gd+3] (stereo not given) | 5.82% (inactive) | –
63 | O=C(O)CCCOc1ccc(Cl)cc1Cl | 10.4% [at 92.8 µM] (inactive) | –
64 | C[N+](C)(C)CC(=O)O | – | inactive
65 | O=C(Nc1ccccc1-c1ccc(Cl)cc1)c1cccnc1Cl | -0.16% [at 92.8 µM] (inactive) | –
